We go through 40 compounds from PubChem BioAssay (NCI).

The panel holds about 83,000 compounds, 20% with a hit somewhere; the sample as a whole holds those more often.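 Compound tested at a single concentration for 48 hours in 96-well plates; a percent growth value below 10 was scored as active.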 Unmarked numbers belong to inactive results. Activity calls are given as the source filed them.

The experiment concerns HCC-2998 colon. Kind of experiment: NCI-60 one-dose screen, 48 h (100 = growth as untreated, 0 = no growth, -100 = all killed). The following applies: 10 µM unless noted. The protocol: Growth inhibition of the HCC-2998 human tumor cell line is measured as a screen for anti-cancer activity. Cells are grown in 96 well plates and exposed to the test compound for 48 hours. Compounds are tested at a single concentration, which is 10^-5 M for most compounds. The reported endpoint is percent growth (GI% or GIPRCNT), where numbers from 0 - 100% represent growth inhibition, and numbers from -100% - 0 represent cell death. For example, a value of 40 represents 60% growth inhibition. A value of 0 means no net growth occurred over the course of the experiment. A value of -40 indicates 40% of cells at the beginning of the experiment died by the end of the experiment. A value of -100 means all cells are dead at the end of the experiment.
NCI-60 Human Tumor Cell Lines Screen was performed using the standard one-dose NCI protocol, which is described in more detail at https://dtp.cancer.gov/discovery_development/nci-60/default.htm.
Compounds with GIPRCNT values below 10 were considered active. Activity score was based on GIPRCNT using the following formula: […]
Score is 0 for GIPRCNT values of 100 or above, 50 for GIPRCNT values of 0, and 100 for GIPRCNT values of -100.
Consider `O=C(Nc1ccc(Cl)cc1F)c1cc(I)ccc1O`, for which the growth was 81.6%. The value for `CCCCCCCCCCCCCCn1cc(C2=C(c3coc4ccc(OC)cc34)C(=O)NC2=O)c2ccccc21` was 104%; that for `CN(CCc1ccccc1)C(=S)N(C(=O)c1ccc([N+](=O)[O-])cc1)c1ccc(Cl)cc1` was 110%; that for `COc1ccc(C2c3ccc4ccccc4c3Oc3ncn(CCCn4ccnc4)c(=N)c32)cc1OC` (stereo not given) was 73.3%. For the compound `Cc1ccc2c(n1)C(=O)C(Oc1ccc(Br)cc1)=CC2=O`, the growth is 101%. On to `COc1ccc(-c2nsc3c2NC(=O)CC3c2cccc(OC)c2)cc1` (stereo not given), for which the growth was 57.4%. Turning to `COc1cc2nc(NC3CCCC3)nc(NC3CCN(C(C)C)CC3)c2cc1OC`, the growth was 29.6%. Turning to `COc1ccc(C(=O)Nc2ccc3nc(N4CCCCC4)cc(C)c3c2)cc1OC`, the growth was 66.5%. For `COC(=O)c1cc2c(n1Cc1ccccc1)-c1oncc1CCC2`, the growth was 76.2%. For the compound `CCOC(=O)C1=C(C)c2ccc(OC)c(OC)c2C1`, the growth was 91.2%.

Regarding `O=C(N=Nc1c(O)[nH]c2ccccc12)c1oc2ccccc2c1CN1CCN(c2ccccc2)CC1`, the growth is 33.6%. The value for `CCCCCCC(O)(c1ccc(F)cc1)C(CN1CCOCC1)c1ccccc1` (stereo not given) was 23.3%; that for `CN1CCN(Cc2ccc(NC(=O)c3[nH]ncc3Nc3cc(OC4CCCC4)ncn3)cc2)CC1` was 28.7%.

Take `CCCCc1c(CCC)c(=N)c2ccccc2n1C`: the growth was 107%. With `O=C1c2cc(Br)ccc2Oc2cc([N+](=O)[O-])ccc2N1c1ccc(I)cc1F`, the growth is 102%. The value for `CC(=O)c1ccc(Cc2ccc(C(C)=O)s2)s1` was 104%; that for `COc1cc(/C=C/C(=O)c2c(C)nc3ccccc3c2/C=C/c2ccccc2)cc(OC)c1OC` was 6.52% (active); that for `Cc1ccc(NCCNCC(O)CO)c2c(=O)c3ccccc3sc12` (stereo not given) was -75.1% (active). The same measure for `COc1ccc(-c2nsc3c2NC(=O)CC3c2ccsc2)cc1` (stereo not given): 31.1%; for `c1ccc(-c2ccc(-c3nc4ccccc4[nH]3)cc2)cc1`: 88.3%. Take `NNC(=O)CNC(=O)Nc1n[nH]c(=S)s1`: the growth was 106%.

In the case of `Cc1ccc(CN2CCC(C(=O)Nc3ccc(-c4cc5ccccc5[nH]4)cc3)CC2)o1`, the growth is 79.4%. With `COc1cccc(C2=NN3C(C2)c2ccccc2OC3c2ccc(/C=C3\SC(=O)NC3=O)cc2)c1` (stereo not given), the growth was 106%. On to `CCOc1ccc2nc(C)cc(Nc3ccc(Br)cc3)c2c1`, for which the growth is 117%. The same measure for `COc1ccc(C2C3=C(COC3=O)N(CCO)c3cc4c(cc32)CCC4)cc1` (stereo not given): 61.1%. Regarding `O=C(Nc1ccc(-c2nc3ccc(NC(=O)c4ccc(Cl)cc4)cc3[nH]2)cc1)c1ccc(Cl)cc1`, the growth was -23% (active). The same measure for `COC(=O)C1=C(C)NC(C)=C(C(=O)OC)C(N2C(=O)CCC2=O)C1` (stereo not given): 105%; for `CCc1ccc(CNCC(O)c2ccccc2)cc1` (stereo not given): 38.5%. For `COC(=O)/C(=C\c1c(C)[nH]c2ccccc12)S(=O)(=O)c1ccccc1`, the growth was 5.21% (active).

Turning to `O=c1oc2ccc(Br)cc2c(=O)n1-c1ccc(I)cc1F`, the growth is 18.3%. In the case of `Clc1ccc(Nc2scc3[n+]2CCC3)cc1`, the growth was 104%. The value for `N[C@@H](CC/[N+]([O-])=N/O)C(=O)O` was 112%; that for `CC[C@H](C)[C@@H](C(=O)OC)n1cc(CNC(=O)[C@@H](Cc2ccccc2)NC(=O)OCc2ccccc2)nn1` was 104%.

Turning to `OC(c1ccccc1)c1nnc(SCc2ccccc2)n1Cc1ccccc1` (stereo not given), the growth was 111%. The value for `COc1cccc(C(=O)Cn2cc(/C=C(\C#N)S(=O)(=O)c3ccccc3)c3ccccc32)c1` was 91%; that for `O=C(c1nc2ccccc2[nH]1)C1C(c2ccc([N+](=O)[O-])cc2)C2CC3CCCCC3N2[C@@]12C(=O)Nc1cc(Cl)ccc12` (stereo not given in full) was 31.6%; that for `COc1cc(C(=O)NN=C2c3ccccc3-c3ccccc32)cc(OC)c1OC` was 77.9%. The same measure for `COC(=O)c1c2c(c(C)[n+]([O-])c1C)C(=O)C(NCc1ccc(Br)cc1)=CC2=O`: 14.4%; for `O=Cc1c(OCc2cnnn2CC(=O)Nc2ccc(Cl)cc2)ccc2ccccc12`: 111%. The value for `O=C(Nc1ccc(I)cc1F)c1cc(Br)ccc1O` was 14.6%.
